Source: ChEMBL document CHEMBL4513135, “CO-ADD screening of IQOG CSIS (Spain) compounds”
Among all 23,000 compounds or so, about 30 (0.1%) showed an effect of 50% or more. This is one part of a sample in which strong results are shown more often than they occur. Potency and affinity values are given separately.

What follows are molecules tested on Pseudomonas aeruginosa. Details: Concentration 32 ug.mL-1; ASSAY_TEST Inhibition of Bacterial Growth; detection method Absorption (OD600); MEDIA CAMHB; plate type 384well; NBS; CORNING #3640; time 18 hr.

| Structure (SMILES) | Inhibition [%] |
| --- | --- |
| N#Cc1cc(C#N)c(N2CCCC2)nc1N | 9.99 |
| C#CCN(C)Cc1cc2cc(OCCC3CCN(Cc4ccccc4)CC3)ccc2n1C.Cl | 5.95 |
| N#Cc1cc(C#N)c(N2CCCC2)nc1N1CCCC1 | 50.45 |
| CNC(=O)NC1(C(=O)O)CC1c1ccccc1 (configuration not stated) | 50.33 |
| COc1cccc(C2c3c(nc4c(c3N)CCCC4)Oc3ccc4ccccc4c32)c1 (configuration not stated) | 38.82 |
| CCCC(C)NNC(=O)Cc1c[nH]c2ccccc12 (configuration not stated) | 22.46 |
| CC1=NC(=Cc2ccccc2)C(=O)S1 | 24.56 |
| Cl.N#Cc1cc(C#N)c(N2CCCC2)nc1Cl | 9.12 |
| N#CC1=C(N)Oc2c(ccc3ccccc23)C1c1ccc(O)cc1 (configuration not stated) | 17.58 |
| COc1ccc(C=C2N=C(c3ccccc3)OC2=O)cc1 | 9.34 |
| CC(C)NNC(=O)Cc1c[nH]c2ccccc12 | 53.17 |
| O=C(Cc1c[nH]c2ccccc12)NNCc1ccccc1 | 23.11 |
| C#CCN(C)Cc1cc2cc(OCCCCC3CCN(Cc4ccccc4)CC3)ccc2n1C.Cl | 51.07 |
| CNC(=O)c1c(Cl)c2cc(OCc3ccccc3)ccc2n1C | 34.06 |
| CN(N=O)C(=O)NC1(C(=O)O)CC1c1ccccc1 (configuration not stated) | 47.22 |
| COC(=O)C1(NC(=O)c2ccccc2)CC1c1ccccc1 (configuration not stated) | 23.63 |
| CCOC(=O)/C(C#N)=C\c1ccc([N+](=O)[O-])cc1 | 5.37 |
| COc1ccc(C2c3c(nc4c(c3N)CCCC4)Oc3ccc4ccccc4c32)cc1 (configuration not stated) | 16.04 |
| C#CCN(C)Cc1cc2cc(OCCCCC3CCN(Cc4ccccc4)CC3)ccc2n1C | 12.81 |
| Nc1c2c(nc3c1c1ccccc1n3Cc1ccccc1)CCCC2 | 35.2 |
| COc1ccc(C=C2N=C(c3ccccc3)SC2=O)cc1 | 50.12 |
| COc1ccc2cc(C3C(C(C)=O)=C(C)Oc4nc5c(c(N)c43)CCC5)c(Cl)nc2c1 (configuration not stated) | 8.84 |
